Source: PubChem
B2AR arrestin: qHTS assay of beta-arrestin-biased ligands of beta2-adrenergic receptor. Beta-2 adrenergic receptor (Homo sapiens), P07550. beta-arrestin recruitment to beta2AR, cell-based reporter. Potency, µM (series often up to 46.1 µM), for inactives: top-dose activation, usual class: activators. hit rate 0.02% among 330,000. AID 492947, 2010;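 note: potency is the fitted concentration of half-maximal effect; 0% = DMSO controls and full agonism = EC100 isoproterenol or metaproterenol; nearly all actives have a fitted effect of over 65% in size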
Target sequence (P07550 whole entry, looked up): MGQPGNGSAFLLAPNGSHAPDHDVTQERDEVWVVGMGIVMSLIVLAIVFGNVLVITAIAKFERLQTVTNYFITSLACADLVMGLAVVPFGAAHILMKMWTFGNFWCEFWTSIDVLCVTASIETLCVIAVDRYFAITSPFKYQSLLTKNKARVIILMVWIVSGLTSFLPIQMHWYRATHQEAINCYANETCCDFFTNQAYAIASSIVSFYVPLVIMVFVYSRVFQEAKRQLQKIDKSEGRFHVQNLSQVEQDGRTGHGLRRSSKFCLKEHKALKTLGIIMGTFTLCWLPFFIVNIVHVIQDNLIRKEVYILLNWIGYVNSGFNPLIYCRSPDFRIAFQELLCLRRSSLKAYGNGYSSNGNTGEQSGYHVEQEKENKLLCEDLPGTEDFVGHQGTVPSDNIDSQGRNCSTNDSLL
RORgamma inh: qHTS for inhibitors of ROR gamma transcriptional activity; Potency, µM (doses to about 53.6 µM), for the others: at the highest dose activity change, negative = inhibition, most hits filed as inhibitors; Drosophila S2 Gal4-RORgamma UAS-luciferase reporter, 20 h; hit rate 5.4% among 310,000; AID 2551, 2010; note: potency is the fitted concentration of half-maximal effect; nearly all actives have a fitted effect of over 60% in size
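ROR gamma transcriptional activity was tracked as Gal4-UAS luciferase output in stably transfected Drosophila Schneider cells, with compound added 1 hr before 700 uM copper sulfate induction and a 20 hr ambient-temperature incubation.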
TSHR antag: Antagonists of the Thyroid Stimulating Hormone Receptor: HTS campaign | Thyrotropin receptor (Homo sapiens), P16473 | TSHR-expressing cells, TSH-stimulated cAMP HTRF, 2 h; active compounds read low | hit rate 0.2% among 330,000 | activity change, negative = inhibition, % at 11.5 µM;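 active = activity change below a set negative limit, meaning inhibition stronger than a set level, cut at about -70% in these data; inconclusive = activity change between two set negative limits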
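TSHR-expressing cells were treated with compounds, then stimulated with TSH at EC80 (4nM final) for 2 hours at 37 deg C. Cellular cAMP was measured by HTRF competition between lysate cAMP and cAMP-d2 for a cryptate-labelled anti-cAMP antibody.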
VP16 counter: VP16 counterscreen qHTS for inhibitors of ROR gamma transcriptional activity; Potency, µM (highest dose often 53.6 µM), inactives show top-dose activity, negative = inhibition, actives largely listed as inhibitors; hit rate 3.5% among 310,000; Drosophila S2 Gal4-VP16 UAS-luciferase, luminescence, 20 h; AID 2546, 2010;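 note: Gal4-VP16 expression switched on by copper sulfate through the metallothionein promoter; potency is the fitted concentration of half-maximal effect; nearly all actives have a fitted effect of over 50% in size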
ELG1 repair inh: qHTS screen for small molecules that inhibit ELG1-dependent DNA repair in human embryonic kidney (HEK293T) cells expressing luciferase-tagged ELG1 | HEK293T ELG1-luciferase reporter, luminescence, 16 h; DNA damage induced by 5-fluorouridine | Potency, µM (highest dose often 46.1 µM), for inactives: at the highest dose activity change, negative = inhibition, hits mostly inhibitors | hit rate 2.3% among 330,000 | AID 504467, 2011; note: potency is the fitted concentration of half-maximal effect; nearly all actives have a fitted effect of over 55% in size
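Overnight (16 hr) co-exposure of 2,000 cells/well to 5-fluorouridine and compound at 37 °C preceded detection. Luciferase was quantified via ONE-Glo luminescence; loss of signal denotes inhibition.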
The depositor's hits bear a star; ? = inconclusive; · = no result given; [ ] = another dose, or the depositor's remark. An excerpt weighted towards active compounds, which were near 7.5% of everything screened. Unless noted, calls come from the whole dose curve; as a rule, active = well fitted curve in the direction sought with a large enough effect; inconclusive = small, poorly fitted or top-dose-only effect, or another doubt; inactive = no such curve, though single readings can be large; an effect the other way counts as inactive or inconclusive. Unless noted, % is set by controls: 0 for no effect and ±100 for the full control effect.

SMILES | B2AR arrestin | RORgamma inh | TSHR antag | VP16 counter | ELG1 repair inh
COc1cccc(-c2nc(-c3ccccc3)no2)c1 | 0.0% | -41.1% | -9.8 | ? | ?
COc1cccc(-c2ccc3ncnc(NCc4cccs4)c3c2)c1 | 0.1% | 41.2% | -28.7 | -20.0% | 14.6µM*
CCC(CO)Oc1cc(NC(=O)c2ccccc2C)c2ncn(C(C)C)c2c1 (centres undefined) | 0.2% | · | 5.9 | · | -15.7%
CC(Cc1ccc(O)c(O)c1)(NN)C(=O)O (centres undefined) | · | -10.3% | · | -16.7% | ·
Nc1nc(CCl)nc(Nc2cccc3ccccc23)n1 | -0.5% | 11.2µM* | -16.5 | 10µM* | ?
COc1ccc(-c2noc(CCCC(=O)Nc3ccc(C(N)=O)cc3)n2)cc1 | -0.2% | 1.58µM* | -5.5 | 2.51µM* | ?
O=C1C=CC(=O)N1c1ccc(O)cc1 | 0.0% | 12.6µM* | 8.0 | ? | 7.4%
O=C1CCCCC1Sc1nnc(-c2ccc3c(c2)OCO3)o1 (centres undefined) | -0.1% | 0.562µM* | 1.8 | 0.891µM* | ?
C=C(C)C1CC=C(C)C(OC(C)=O)C1 (centres undefined) | · | 14.6% | · | -10.6% | ·
COc1cc(NC(=O)C2CCN(c3cnccn3)CC2)cc(OC)c1OC | -0.4% | -3.1% | 7.9 | 4.9% | -2.8%
CCC(C)[C@H]1CNC(=S)N1CCc1cc(C(F)(F)F)cc(C(F)(F)F)c1 (some centres undefined) | 0.0% | 2.24µM* | -6.9 | 3.98µM* | 2.6%
CN(C)c1ccc(-c2cc(NCc3ccccc3)ncn2)cc1 | · | 8.5% | · | ? | ·
O=P(c1ccccc1)(c1ccccc1)C(c1ccco1)N1CCOCC1 (centres undefined) | -0.1% | 2.24µM* | 16.0 | 4.8% | -13.7%
COc1ccc(-c2[nH]c(-c3cc(OC)c4c(c3)OCO4)nc2-c2ccccc2)cc1 | 2.7% | ? | -18.7 | 2.2% | 20.6µM*
Cc1ccc(-c2cc(C(F)(F)F)n3ncc(C(=O)N4CCCc5ccccc54)c3n2)cc1 | 0.2% | -21.1% | -9.0 | 3.5% | 16.3%
Cc1cc(C)n(-c2nc3ccccc3c(=O)n2OCc2ccc(Cl)cc2)n1 | -0.6% | 10µM* | 2.3 | ? | -16.5%
Cc1ccc(NC(=S)NCC2CCCO2)cc1C (centres undefined) | -0.6% | ? | 6.7 | 10µM* | 24.0%
O=C(Nc1ccc(S(=O)(=O)N2CCCCC2)cc1)c1ccc(Cl)nc1 | -1.0% | · | · | · | ?
O=C(CC(c1ccco1)S(=O)(=O)c1ccccc1)c1ccccc1 (centres undefined) | ? | 0.1% | 21.5 | -8.5% | 27.6%
C=CC[C@@H](CC(=O)N(CCO)Cc1ccccc1)C(=O)N[C@H](COC(=O)[C@@H](CC=C)Cc1ccc(F)cc1)c1ccccc1 | 0.0% | · | -27.7 | · | ?
CC1CCN(S(=O)(=O)N2CCCC(C(=O)NCc3ccccc3Cl)C2)CC1 (centres undefined) | 0.0% | 2.9% | -16.7 | -5.9% | -0.2%
CN1/C(=C/C(=O)CSc2ccccc2C(=O)O)C(C)(C)c2ccccc21 | -0.1% | 1.7% | 6.9 | -7.4% | -4.2%
COc1ccc(/C=C2\SC(=S)N(CCC(=O)NCCCn3ccnc3)C2=O)cc1 | 0.3% | 7.1% | 6.0 | 9.1% | 11.9%
COc1ccc(C)cc1-n1nnnc1SCn1nnc2ccccc2c1=O | -3.6% | 19.3% | -7.0 | -17.9% | 5.8µM*
O=C(N/N=C\c1ccc([N+](=O)[O-])o1)C1COc2ccccc2O1 (centres undefined) | -0.9% | -43.5% | 9.8 | ? | 0.8%
SMILES | B2AR arrestin | RORgamma inh | TSHR antag | VP16 counter | ELG1 repair inh
O=C(NC(=S)Nc1cccc2ncccc12)c1ccccc1 | 0.0% | 7.94µM* | 7.4 | ? | -13.7%
CCn1c(CSc2nc(C)cc(C)n2)nnc1SCC(=O)Nc1nc(-c2ccccc2)cs1 | 0.0% | 6.1% | 3.6 | -9.5% | -5.0%
COc1cccc(CNn2c(-c3cccc(C)c3)nc3ccccc3c2=O)c1 | -0.1% | -19.3% | -11.3 | 13.4% | 20.6µM*
CCN(c1ccccc1)S(=O)(=O)c1cc(C(=O)Nc2ccc(Br)cc2)ccc1F | -0.3% | 17.3% | -31.9 | 12.6µM* | ?
CCOC(=O)c1c(NC(=S)Nc2ccccc2)sc(C)c1C | -0.1% | 3.55µM* | -0.3 | ? | ?
CCCC[C@@H]1CNC(=S)N1CC1CCCCC1 | 0.5% | 1.41µM* | -5.3 | 6.31µM* | -2.8%
CCCc1ccc(C(C)NC(=S)NCc2ccc(F)cc2)cc1 (centres undefined) | 3.4% | 0.631µM* | -29.8 | 3.16µM* | ?
CCC(=O)NNc1nc2c(C)cc(C)cc2s1 | 0.0% | 12.6µM* | -4.0 | ? | ?
O=C(Nc1nc2c(s1)CN(Cc1ccccc1)CC2)c1cccc(S(=O)(=O)N2CCc3ccccc32)c1 | 0.9% | 21.1% | -14.0 | -2.1% | -9.3%
O=C(Nc1cc(S(=O)(=O)N2CCOCC2)ccc1N1CCOCC1)c1ccccc1F | 0.4% | · | -10.6 | · | ?
Cn1c2ccccc2c2cc(/C=N/NC(=O)c3ccccc3F)ccc21 | -0.8% | ? | -2.4 | ? | 23.1µM*
Cc1ccc(NS(=O)(=O)c2cc3c4c(cccc4c2)C(=O)NC3=O)cc1C | -1.1% | ? | -0.2 | ? | 16.4µM*
O=c1oc2ccccc2c(Nc2cccc3ccccc23)c1[N+](=O)[O-] | 0.2% | ? | -14.0 | ? | -8.5%
O=C(CCl)Nc1ccc(-c2ccccc2)cc1 | -0.2% | 25.1µM* | 4.6 | ? | ?
COc1cc(/C=N/NC(N)=S)ccc1OCC(=O)Nc1ccc(C)c(C)c1 | · | 11.2µM* | · | ? | ·
O=C(Nc1nccs1)c1ccc(Br)c(S(=O)(=O)N2CCOCC2)c1 | -0.6% | 12.6µM* | -15.5 | ? | 20.6µM*
CCOC(=O)C1=C(C)Nc2ccccc2N=C1N | 0.0% | 0.0% | 0.8 | -17.2% | 7.7%
CCn1c(=O)c(C(=O)NCc2ccccn2)c(O)c2ccccc21 | -1.0% | 3.16µM* | 4.7 | 7.08µM* | 7.5%
CCCCNc1nc(C)nc2c1nc(-c1ccccc1)n2CCCN1CCCCC1C (centres undefined) | · | -20.5% | · | -6.8% | ·
COc1cc(/C=N/NC(=S)NCCc2ccccc2)cc(OC)c1OC | 4.3% | 12.6µM* | -0.3 | ? | ?
Nc1ccn(Cc2cccc(F)c2)n1 | 0.1% | 6.8% | -7.3 | -0.9% | -11.3%
COCCNC(=O)/C(C#N)=C/c1ccc(-c2ccc(S(=O)(=O)N3CCOCC3)cc2)o1 | -0.3% | ? | -11.4 | -0.2% | 16.4µM*
S=C(Nc1ccccc1)N1CCOCC1 | -0.6% | -25.6% | -2.1 | -1.6% | 9.3%
CC(C)NS(=O)(=O)c1ccc(NC(=O)C(C)OC(=O)CCC(=O)c2cccs2)cc1 (centres undefined) | -1.4% | · | 6.0 | · | -0.7%
COc1ccc(C2NC(=O)NC(C)=C2C(=O)OC2CCC(C)CC2)cc1 (centres undefined) | 0.1% | ? | -3.9 | -15.3% | ?
S=c1[nH]nc(-c2ccco2)n1-c1ccc(Cl)cc1 | -0.4% | 8.91µM* | -2.7 | -28.7% | 12.3%
CC(=O)Nc1ccc(NC(=O)CCCSc2nc3ccccc3s2)cc1 | 0.1% | 7.08µM* | 6.9 | 5.01µM* | -1.4%
